Measurements reported in PubChem BioAssay (NCI).
This is part of a sample that, as a whole, favours compounds with a hit. Of some 79,000 tested, about 15% had one in any assay. The source made the active and inactive calls. No stated cut-off is given here; in the data, active means growth inhibition above about 70%; inactive means the rest.

How the values were obtained:
[1] = NCI Yeast Anticancer Drug Screen. Data for the rad52 strain (AID 147);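 further: 0% = growth of vehicle-treated control cultures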; conditions: S. cerevisiae rad52 mutant growth inhibition, hits give high values
Summary of the method: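 The repair-mutant yeast strain was incubated with compounds, then growth was read and inhibition derived relative to vehicle.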

[2] = NCI Yeast Anticancer Drug Screen. Data for the wt1 strain (AID 149);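 further: 0% = growth of vehicle-treated wt1 cultures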; conditions: S. cerevisiae wt1 strain (SPY 50644) growth inhibition, hits give high values
Summary of the method: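 Compounds are added to wt1 yeast cultures. Growth is then measured. Inhibition is expressed relative to vehicle-treated controls.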

[3] = NCI Yeast Anticancer Drug Screen. Data for the rad50EPP+ strain (AID 151);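 further: 0% = growth of vehicle-treated control cultures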; conditions: S. cerevisiae rad50 mutant strain, hits give high values
Summary of the method: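 Vehicle-normalised growth inhibition; rad50EPP+ yeast strain, altered in DNA damage repair, compound-treated.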

[4] = NCI Yeast Anticancer Drug Screen. Data for the rad50 strain (AID 155);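 further: 0% = growth of vehicle-only cultures of the same strain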; conditions: S. cerevisiae rad50 strain growth inhibition, hits give high values
Summary of the method: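 Inhibition values express reduced yeast growth in compound-treated cultures relative to vehicle-treated controls.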

[5] = NCI Yeast Anticancer Drug Screen. Data for the mec2-1 strain (AID 157); conditions: S. cerevisiae mec2-1 strain, hits give high values
Summary of the method: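 Mutant yeast (mec2-1) grown with compound; growth inhibition relative to vehicle control reported.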

[6] = NCI Yeast Anticancer Drug Screen. Data for the rad14 strain (AID 159);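 further: 0% = growth of vehicle-treated control cultures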; conditions: S. cerevisiae rad14 strain growth inhibition, hits give high values
Summary of the method: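 A mutant yeast strain defective in DNA damage repair is treated with compound; inhibition of its growth is scored against untreated, vehicle-exposed cultures.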

[7] = NCI Yeast Anticancer Drug Screen. Data for the sgs1 mgt1 strain (AID 161);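 further: 0% = growth of cultures given vehicle only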; conditions: S. cerevisiae sgs1 mgt1 strain, hits give high values
Summary of the method: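 Yeast cells carrying a defined DNA-repair defect were exposed to test compounds. Growth inhibition was measured relative to vehicle-treated controls.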

[8] = NCI Yeast Anticancer Drug Screen. Data for the CLN2oe strain (AID 163);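 further: 0% = growth of vehicle-only control cultures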; conditions: S. cerevisiae CLN2oe strain, hits give high values
Summary of the method: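 Compounds are applied to yeast harbouring a defined cell-cycle control change; reduced growth compared with vehicle-treated controls gives the value.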

[9] = NCI Yeast Anticancer Drug Screen. Data for the cln2 rad14 strain (AID 165);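 further: 0% = growth equal to vehicle treated cultures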; conditions: S. cerevisiae cln2 rad14 strain, hits give high values
Summary of the method: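 Readout is yeast growth inhibition versus vehicle-treated controls, using a strain with cln2 and rad14 alterations exposed to compound.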

[10] = NCI Yeast Anticancer Drug Screen. Data for the bub3 strain (AID 167); conditions: S. cerevisiae bub3 mutant strain, hits give high values
Summary of the method: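 Steps: expose the mutant yeast strain to compound; grow alongside vehicle-treated cultures; measure growth; express inhibition against the vehicle cultures.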

[11] = NCI Yeast Anticancer Drug Screen. Data for the wt2 strain (AID 169);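 further: 0% = growth of vehicle-treated yeast cultures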; conditions: S. cerevisiae wt2 strain growth inhibition, hits give high values
Summary of the method: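 Against vehicle-treated controls, the growth of yeast exposed to each compound was compared, and the inhibition was recorded.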

[12] = NCI Yeast Anticancer Drug Screen. Data for the mlh1 strain (AID 171);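 further: 0% = growth of vehicle-treated control cultures of the same strain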; conditions: S. cerevisiae mlh1 strain growth inhibition, hits give high values
Summary of the method: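 Measured: yeast growth. Reference: vehicle-treated controls. Organism: strain with a defined alteration affecting DNA damage repair or cell cycle control, treated with compound.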

[13] = NCI Yeast Anticancer Drug Screen. Data for the sgs1 strain (AID 173);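 further: 0% = growth of vehicle-only control cultures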; conditions: S. cerevisiae sgs1 mutant, hits give high values
Summary of the method: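 Each compound was added to cultures of the altered yeast strain. Growth was recorded, and inhibition was derived by comparison with vehicle controls.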

[14] = NCI Yeast Anticancer Drug Screen. Data for the mlh1 rad18 strain (AID 175); conditions: S. cerevisiae mlh1 rad18 strain growth inhibition, hits give high values
Summary of the method: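 Genetically defined yeast (DNA repair-deficient) exposed to compounds; growth inhibition determined relative to vehicle.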

[15] = NCI Yeast Anticancer Drug Screen. Data for the rad18 strain (AID 177); conditions: S. cerevisiae rad18 mutant growth inhibition, hits give high values
Summary of the method: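 Vehicle-treated cultures served as the baseline for scoring compound-induced growth inhibition in DNA-repair-mutant yeast.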

[16] = NCI Yeast Anticancer Drug Screen. Data for the mgt1 strain (AID 153); conditions: S. cerevisiae mgt1 mutant growth inhibition, hits give high values
Summary of the method: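 Vehicle-normalized growth inhibition is determined in mgt1 yeast, a strain selected for a defined alteration in DNA repair or cell cycle control.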

[17] = at 5.0 µM (retest, dose inferred, filed as 0.5)
[18] = at 50.0 µM (retest, dose inferred, filed as 5.0)

Measured: growth inhibition

CCC(C)COC(=O)c1ccc(N=Cc2ccc(C=Nc3ccc(C(=O)OCC(C)CC)cc3)cc2)cc1 (stereo unspecified)
inactive: [1]; at 1.2 µM -2% | [1]; at 3.7 µM -3% | [1]; at 11.0 µM 6% | [1]; at 33.0 µM 4% | [1]; at 100.0 µM 13% | [2]; at 1.2 µM -1% | [2]; at 3.7 µM -4% | [2]; at 11.0 µM -2% | [2]; at 33.0 µM -1% | [2]; at 100.0 µM 3% | [3]; at 1.2 µM 5% | [3]; at 3.7 µM 5% | [3]; at 11.0 µM 16% | [3]; at 33.0 µM 32% | [3]; at 100.0 µM 49% | [4]; at 1.2 µM -2% | [4]; at 3.7 µM -9% | [4]; at 11.0 µM -2% | [4]; at 33.0 µM 3% | [4]; at 50.0 µM 28.8% | [4]; at 100.0 µM 21% | [5]; at 1.2 µM -3% | [5]; at 3.7 µM -2% | [5]; [17] 13% | [5]; at 11.0 µM 3% | [5]; at 33.0 µM 4% | [5]; [18] 13% | [5]; at 50.0 µM 49.6% | [5]; at 100.0 µM 8% | [6]; at 1.2 µM -1% | [6]; at 3.7 µM 1% | [6]; at 11.0 µM 4% | [6]; at 33.0 µM 2% | [6]; at 100.0 µM 11% | [8]; at 1.2 µM 0% | [8]; at 3.7 µM 0% | [8]; at 11.0 µM 6% | [8]; at 33.0 µM -1% | [8]; at 100.0 µM 0% | [9]; [17] 12% | [9]; [18] 12% | [9]; at 50.0 µM 41% | [10]; at 1.2 µM 7% | [10]; at 3.7 µM 3% | [10]; [17] 3% | [10]; at 11.0 µM 6% | [10]; at 33.0 µM 10% | [10]; [18] 3% | [10]; at 50.0 µM 62.1% | [10]; at 100.0 µM 10% | [11]; at 1.2 µM 0% | [11]; at 3.7 µM -2% | [11]; at 11.0 µM 0% | [11]; at 33.0 µM 2% | [11]; at 100.0 µM 5% | [12]; at 1.2 µM 0% | [12]; at 3.7 µM 3% | [12]; at 11.0 µM 2% | [12]; at 33.0 µM 10% | [12]; at 100.0 µM 19% | [13]; at 1.2 µM -2% | [13]; at 3.7 µM -2% | [13]; at 11.0 µM 2% | [13]; at 33.0 µM 7% | [13]; at 100.0 µM 11% | [14]; [17] 50% | [14]; [18] 50% | [14]; at 50.0 µM 57.1% | [15]; at 1.2 µM -1% | [15]; at 3.7 µM -3% | [15]; at 11.0 µM 3% | [15]; at 33.0 µM 13% | [15]; at 100.0 µM 22%
active: [4]; [17] 96% | [4]; [18] 96% | [7]; [17] 98% | [7]; [18] 98% | [7]; at 50.0 µM 70.3%

CN(C)c1ccc(C(C#N)=C(C#N)C#N)cc1
active: [4]; [18] 70% | [4]; at 50.0 µM 88.2% | [5]; [18] 82% | [5]; at 50.0 µM 89.3% | [7]; at 50.0 µM 73.2% | [10]; [18] 77% | [10]; at 50.0 µM 83.4% | [14]; [18] 76% | [14]; at 50.0 µM 89.6%
inactive: [1]; at 1.2 µM -2% | [1]; at 3.7 µM -1% | [1]; at 11.0 µM 2% | [1]; at 33.0 µM 5% | [1]; at 100.0 µM 49% | [2]; at 1.2 µM -6% | [2]; at 3.7 µM -5% | [2]; at 11.0 µM -6% | [2]; at 33.0 µM -4% | [2]; at 100.0 µM 12% | [3]; at 1.2 µM 1% | [3]; at 3.7 µM 3% | [3]; at 11.0 µM 7% | [3]; at 33.0 µM 15% | [3]; at 100.0 µM 50% | [16]; at 1.2 µM -3% | [16]; at 3.7 µM -2% | [16]; at 11.0 µM -1% | [16]; at 33.0 µM -4% | [16]; at 100.0 µM 10% | [4]; at 1.2 µM -2% | [4]; at 3.7 µM -8% | [4]; [17] -127% | [4]; at 11.0 µM 6% | [4]; at 33.0 µM 11% | [4]; at 100.0 µM 62% | [5]; at 1.2 µM 2% | [5]; at 3.7 µM 2% | [5]; [17] -35% | [5]; at 11.0 µM 9% | [5]; at 33.0 µM 3% | [5]; at 100.0 µM 18% | [7]; [17] -47% | [7]; [18] 60% | [8]; at 1.2 µM 2% | [8]; at 3.7 µM 7% | [8]; at 11.0 µM 8% | [8]; at 33.0 µM 8% | [8]; at 100.0 µM 16% | [9]; [17] -45% | [9]; [18] 6% | [9]; at 50.0 µM 59.5% | [10]; at 1.2 µM -10% | [10]; at 3.7 µM -5% | [10]; [17] -54% | [10]; at 11.0 µM -5% | [10]; at 33.0 µM -7% | [10]; at 100.0 µM 31% | [11]; at 1.2 µM -2% | [11]; at 3.7 µM 0% | [11]; at 11.0 µM -1% | [11]; at 33.0 µM 0% | [11]; at 100.0 µM 7% | [12]; at 1.2 µM 6% | [12]; at 3.7 µM -6% | [12]; at 11.0 µM -3% | [12]; at 33.0 µM -6% | [12]; at 100.0 µM 17% | [13]; at 1.2 µM -1% | [13]; at 3.7 µM -3% | [13]; at 11.0 µM -3% | [13]; at 33.0 µM -2% | [13]; at 100.0 µM 44% | [14]; [17] -108% | [15]; at 1.2 µM 0% | [15]; at 3.7 µM 1% | [15]; at 11.0 µM 5% | [15]; at 33.0 µM 6% | [15]; at 100.0 µM 39%

Cn1c(=O)c2ccccc2c2ccccc21
active: [1]; at 33.0 µM 88% | [1]; at 100.0 µM 96% | [3]; at 33.0 µM 87% | [3]; at 100.0 µM 91% | [4]; at 33.0 µM 91% | [4]; [18] 84% | [4]; at 50.0 µM 97% | [4]; at 100.0 µM 94%
inactive: [1]; at 1.2 µM -2% | [1]; at 3.7 µM 9% | [1]; at 11.0 µM 32% | [2]; at 1.2 µM -5% | [2]; at 3.7 µM -8% | [2]; at 11.0 µM -10% | [2]; at 33.0 µM 11% | [2]; at 100.0 µM 21% | [3]; at 1.2 µM 0% | [3]; at 3.7 µM 19% | [3]; at 11.0 µM 52% | [16]; at 1.2 µM -1% | [16]; at 3.7 µM -3% | [16]; at 11.0 µM -1% | [16]; at 33.0 µM 35% | [16]; at 100.0 µM 51% | [4]; at 1.2 µM -3% | [4]; at 3.7 µM 4% | [4]; [17] -132% | [4]; at 11.0 µM 41% | [5]; at 1.2 µM 0% | [5]; at 3.7 µM 0%
